± gives the standard deviation of the averaged measurements. Over roughly 33,000 sequences, “E-score (rank enrichment, -0.5 to 0.5)” has its median near -0.0068; the highest 2% begin near 0.24. This excerpt belongs to a sample that is enriched for the highest values.
Tested on: muMax20 (Max(13-93) K31hArg/K57hArg, M65Nle)
Assay: PBM 8-mer E-score (E-score (rank enrichment, -0.5 to 0.5)); higher = stronger preferential binding
Protocol: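 Protein binding microarray (universal PBM chip covering all 10-mers in fixed probe flanks) with chemically synthesized human Max(13-93) bHLH-LZ analogs (not full-length Max) bearing noncanonical residues (hArg, Tha, Aib, Nle at 65) and aromatic Cys staples. Read-out per 8-mer (and its reverse complement): E-score (rank-based enrichment, -0.5 to 0.5) and Z-score of median probe intensity.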

Row | Sequence | PBM 8-mer E-score
1 | ACCAATTG | 0.211 ± 0.013
2 | GTTATAAC | 0.187 ± 0.11
3 | CTAATAAA | 0.163 ± 0.024
4 | TGTACACA | 0.251 ± 0.073
5 | ATAATAAT | 0.205 ± 0.05
6 | CAAGCTGA | -0.175 ± 0.11
7 | ACGCGTGG | 0.183 ± 0.12
8 | AGTCCTGA | -0.233 ± 0.16
9 | AAAAATGG | 0.153 ± 0.002
10 | CCTCCTAC | -0.0317 ± 0.12
11 | GTGTTTGA | 0.241 ± 0.042
12 | ATAGTTAA | 0.261 ± 0.0096
13 | AAATCAAG | 0.141 ± 0.028
14 | ATGCAACG | 0.251 ± 0.079
15 | ACCACGCA | -0.00629 ± 0.023
16 | CCTCGGTA | -0.295 ± 0.042
17 | GGGGCGAC | -0.0761 ± 0.044
18 | AGTTATAA | 0.181 ± 0.096
19 | CGCTCGCA | -0.00112 ± 0.055
20 | ACAACCAC | 0.033 ± 0.02
21 | ACGCTCTA | 0.000195 ± 0.019
22 | CGGTTCAC | -0.245 ± 0.053
23 | AGTATATA | 0.277 ± 0.12

Row | Sequence | PBM 8-mer E-score
24 | AGAAACCC | 0.0541 ± 0.034
25 | TAGTACTA | 0.0405 ± 0.17
26 | CACTGACC | -0.132 ± 0.086
27 | ACACTGTG | 0.0421 ± 0.2
28 | GGGAGGGA | 0.0486 ± 0.024
29 | CACATGGA | 0.238 ± 0.15
30 | CGAGTTTC | 0.112 ± 0.043
31 | CATGGACG | 0.0146 ± 0.1
32 | CACATAAA | 0.2193 ± 0.00038
33 | CGAGTAAA | 0.0289 ± 0.1
34 | CCGTCCCA | 0.0086 ± 0.03
35 | TACAAGAA | 0.2 ± 0.064
36 | GCATATAA | 0.113 ± 0.027
37 | ATTCACAA | 0.247 ± 0.032
38 | TAAGAGAA | -0.0222 ± 0.03
39 | AGCGGCCA | -0.227 ± 0.059
40 | ATTATAAA | 0.296 ± 0.053
41 | AACCCCAA | 0.259 ± 0.015
42 | ATTTATTC | 0.241 ± 0.046
43 | CAATGGTA | 0.0785 ± 0.022
44 | CTAAAGAA | 0.0925 ± 0.088
45 | ACAAAACG | 0.187 ± 0.013
46 | AGACAACA | 0.0868 ± 0.027

Row | Sequence | PBM 8-mer E-score
47 | CGGCGGAA | -0.0106 ± 0.03
48 | CGCTCTCC | -0.192 ± 0.091
49 | CCATATTA | 0.124 ± 0.062
50 | CCATTAAC | 0.239 ± 0.015
51 | GGAGCTAA | -0.194 ± 0.096
52 | ATATTGAA | 0.161 ± 0.022
53 | CTGTTTAC | 0.106 ± 0.041
54 | AGTATATC | -0.038 ± 0.059
55 | TAATGTGA | 0.262 ± 0.065
56 | ACATGCAT | 0.294 ± 0.053
57 | CTATAAGC | -0.00153 ± 0.018
58 | GAGTGCCC | -0.0978 ± 0.005
59 | ATACTATA | 0.156 ± 0.08
60 | AATCTATA | 0.143 ± 0.05
61 | ATGCAATG | -0.00261 ± 0.02
62 | AAGCTGAC | -0.16 ± 0.059
63 | AAGTGCAT | 0.132 ± 0.029
64 | AACGCGGC | -0.118 ± 0.16
65 | CAATTCAA | 0.0283 ± 0.0014
66 | TGGGAAAA | 0.0021 ± 0.034
67 | CTTCCCTC | 0.0647 ± 0.025
68 | AACCCGCC | -0.0715 ± 0.029
69 | GTTTTGTA | 0.254 ± 0.012
